This is a sample that favours compounds with a hit; in the whole collection about 1.8% have one here.
MEP2-GFP yeast = yeast TOR pathway MEP2-GFP modulation; S. cerevisiae MEP2-GFP strain, flow cytometry GFP, 3 h; 100% = DMSO control level; 0.51% of 330,000 active; GFP response vs DMSO, % at 10 µM; AID 2016;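 active means GFP response versus DMSO above a set limit, roughly screen mean plus 3 SD, cut at about 180% in these data; inconclusive means fewer than 70 cells counted for a yeast strain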;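 further: median GFP fluorescence of the barcode-gated MEP2-GFP cells per well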
AGP1-GFP MLPCN = yeast TOR pathway AGP1-GFP modulation; S. cerevisiae AGP1-GFP multiplex flow cytometry, 3 h; GFP as percent of DMSO wells; GFP response vs DMSO, % at 10 µM; 0.02% of 320,000 active;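 active means GFP response relative to DMSO above a set limit, near screen average plus 3 SD, cut at about 150% in these data; inconclusive means fewer than 70 cells counted for the yeast strain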;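 further: median GFP channel fluorescence of the gated AGP1 strain per well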
RPL19A TOR yeast = alters RPL19A-GFP fluorescence in TOR pathway yeast screen | AID 2025 | percent response vs DMSO, % at 10 µM | 0.3% of 330,000 active | S. cerevisiae RPL19A-GFP strain, flow cytometry, 3 h; active compounds read low;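 active means percent response vs DMSO below 50%; inconclusive means fewer than 70 events counted for the yeast strain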;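 further: median channel GFP fluorescence of the barcoded RPL19A-GFP strain; ratio of sample median GFP to plate DMSO average so 100% = DMSO; lower means less RPL19A-GFP as with rapamycin TOR inhibition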
LAP4 TOR yeast = modulators of TOR pathway LAP4-GFP in S. cerevisiae; S. cerevisiae LAP4-GFP multiplex, flow cytometry GFP, 3 h; median GFP as percent of DMSO wells; GFP response vs DMSO, % at 10 µM; 0.34% of 320,000 active; AID 2023;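 active means GFP response vs DMSO above a set limit, about the screen mean plus 3 SD, cut at about 150% in these data; inconclusive means under 70 cell events counted for the yeast strain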
CIT2-GFP yeast = modulators of TOR pathway CIT2-GFP in S. cerevisiae. S. cerevisiae CIT2-GFP strain, flow cytometry, 3 h; 100 means same as DMSO wells. GFP response vs DMSO, % at 10 µM. 0.065% of 320,000 active. AID 2029;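 active means GFP response relative to DMSO above a set limit, near the screen mean plus 3 SD, cut at about 150% in these data; inconclusive means Fewer than 70 cells measured for a yeast strain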;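 further: ratio of well median GFP fluorescence to mean of DMSO wells on the plate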
Myeloid diff MLP = myeloid differentiation induction; calls only at 10 µM; AID 624256; 1% of 360,000 active; ER-HoxA9 myeloid progenitors, lysozyme-GFP differentiation, flow cytometry;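 active means normalized GFP-positive differentiation at or above the plate's own cutoff, the solvent-only control mean plus 3 SD; inconclusive means no clear call, values can overlap the other calls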;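 further: cells exposed to compound for four days before flow analysis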
Myeloid diff CP1 = myeloid differentiation induction; 2% of 2,300 active; calls only; ER-HoxA9 myeloid progenitors, GFP/Mac1 double-positive flow; shares compounds with Myeloid diff MLP;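 active means share of green or green-and-red cells above 9 and 9% in run 1 or 4 and 3% in run 2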
GFP autofluor = counter-screen for myeloid differentiation promoters: compound fluorescence; shares compounds with Myeloid diff MLP; ER-HoxA9 myeloid progenitors, no estrogen, GFP autofluorescence flow cytometry; vehicle wells 0%, positive control 100%; fluorescence response, % (test concentration not listed); 7.4% of 2,300 active;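 active means over 5% cells positive for green fluorescent reporter, or over 2% positive for both it and APC stain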;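 further: range taken on the double positive population between DMSO and positive control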
Numbers without * were called inactive; i = inactive; ? = inconclusive; nt = no result shown; + = active, no number.

SMILES	MEP2-GFP yeast	AGP1-GFP MLPCN	RPL19A TOR yeast	LAP4 TOR yeast	CIT2-GFP yeast	Myeloid diff MLP	Myeloid diff CP1	GFP autofluor
Cc1cccc(C)c1NC(=O)C1(C)CSCC(=O)N1CCOc1ccccc1 (stereo unspecified)	nt	nt	nt	nt	nt	i	i	0.0
COc1cc(CN(CCc2c(C)[nH]c3ccc(C)cc23)C(=S)NC(C)(C)C)cc(OC)c1OC	97.1	99.9	100.0	100.6	100.9	i	nt	nt
Cc1cc(C(=O)Nc2nccs2)c2cc(F)ccc2n1	92.4	100.2	93.5	100.9	97.2	i	i	0.3
Cc1ccc(-n2c(O)c(C=Nc3ccccc3-c3n[nH]c(=S)[nH]c3=O)c3ccccc3c2=O)cc1C	nt	nt	nt	nt	nt	i	i	0.0
Nc1nnc(N)c2ccccc12	104.3	106.6	98.7	102.6	97.4	+	i	0.0
C(=N\N1CCN(C2c3ccccc3-c3ccccc32)CC1)/c1cccs1	99.2	98.4	97.3	98.4	99.3	i	nt	nt
Cc1cccc(-n2ncc3c(NCc4ccco4)ncnc32)c1	95.1	89.0	96.7	104.2	77.3	+	i	0.0
COc1ccc(-n2c(SC(C)C(=O)Nc3ncc(Cl)cc3Cl)nc3ccccc32)cc1 (stereo unspecified)	99.0	98.8	98.8	100.0	97.7	+	i	0.0
N#Cc1c(N2CCN(C(=O)c3ccco3)CC2)nc(-c2ccccc2)c2c1CCCC2	131.3	107.8	100.6	130.0	116.1	i	i	0.5
CCCCCCC[C@@H](C/C=C/CCC(=O)N(C)C/C(=C/Cl)C/C(=C\C(=O)N1CC(OC)=CC1=O)OC)OC	87.2	85.6	88.0	77.3	97.4	i	nt	nt
Cc1cc(C)c(C)c(S(=O)(=O)NC2CCCCC2)c1C	89.4	86.8	101.8	83.5	88.2	i	nt	nt
CCCCCCCCNC(=O)CC(NS(=O)(=O)c1ccc(NC(C)=O)cc1)C(C)C (stereo unspecified)	105.2	102.8	101.0	101.0	105.1	i	nt	nt
Cc1cc(S(=O)(=O)c2ccc([N+](=O)[O-])cn2)ccc1Br	85.2	87.2	80.9	146.7	91.5	?	nt	nt
CC[C@]12c3[nH]c4ccc(Cl)cc4c3CCN1C(=O)[C@@H](CC(=O)NCCc1ccccn1)C[C@@H]2C(=O)N1CCN(C(=O)C2CC2)CC1	nt	nt	nt	nt	nt	i	i	0.0
COc1ccc(NC(=O)NNC(=O)C(C)Oc2ccc(C(C)C)cc2)c(OC)c1 (stereo unspecified)	97.2	105.6	105.0	98.0	102.9	i	nt	nt
Cn1cnnc1SC1CCCCC1NS(=O)(=O)c1ccccc1 (stereo unspecified)	107.9	102.1	102.3	107.9	109.5	i	nt	nt
COc1ccc(-c2csc(C(O)c3ccc(F)c(F)c3)n2)cn1 (stereo unspecified)	nt	nt	nt	nt	nt	+	i	0.6
O=C(Nc1cccc(C(F)(F)F)c1)c1ccc(-c2ccc(F)c(F)c2)c2ccoc12	nt	nt	nt	nt	nt	i	nt	nt
COc1ccc(NC(=O)CSc2nccn2-c2ccccc2)c(OC)c1	108.2	113.7	67.4	108.9	79.2	i	nt	nt
O=C(Nc1nc(-c2ccccc2)cs1)c1cccs1	87.2	nt	94.1	91.5	74.8	i	nt	nt
COC(=O)c1ccc(NC(=O)c2cc(-c3ccccn3)nc3ccccc23)cc1	97.4	95.1	97.8	94.7	97.0	+	i	0.0
Cc1ccccc1OCC(=O)N1CCCc2ccccc21	105.4	105.5	103.7	103.0	102.0	i	nt	nt
NC(N)=NC(=O)c1nc(Cl)c(N)nc1N	98.6	93.1	105.0	114.1	85.9	i	i	0.0
COc1cc(C2/C(=C(\O)c3ccc4c(c3)OCCO4)C(=O)C(=O)N2Cc2ccccc2)ccc1O (stereo unspecified)	120.2	90.5	106.0	89.6	104.4	i	nt	nt
C#CCOCCOCCOCCNc1nc(N2CCN(C(=O)[C@H]([C@@H](C)CC)n3cc([C@@H](N)CO)nn3)CC2)nc(N2CCN(C(=O)[C@H](Cc3ccc(O)cc3)n3cc([C@@H](N)C(C)CC)nn3)CC2)n1 (stereo partly specified)	nt	nt	nt	nt	nt	i	i	0.0
SMILES	MEP2-GFP yeast	AGP1-GFP MLPCN	RPL19A TOR yeast	LAP4 TOR yeast	CIT2-GFP yeast	Myeloid diff MLP	Myeloid diff CP1	GFP autofluor
CCOc1ccccc1N(CC(=O)NCCSCc1ccco1)S(=O)(=O)c1ccccc1	106.0	102.9	103.2	96.1	105.9	i	nt	nt
CC(=O)c1ccc(NC(=O)CN(C)CC(=O)Nc2cccc(F)c2)cc1	93.5	90.8	93.4	90.5	83.8	i	nt	nt
Cc1ccc(C)c(C(=O)Cn2ncc(Cl)c(Cl)c2=O)c1	97.2	105.0	97.9	105.0	97.9	?	nt	nt
Nn1cnnc1SC1CCCCC1NS(=O)(=O)c1ccccc1 (stereo unspecified)	103.7	100.2	100.2	96.5	95.2	+	i	0.6
N#C/C(=C\c1cc(Cl)cc(Cl)c1O)C(=O)NC1CCCCC1	99.9	94.8	96.5	99.1	98.7	i	i	0.3
CCOCC(=O)Nc1cc([N+](=O)[O-])ccc1C	100.1	102.4	103.0	99.0	103.8	i	nt	nt
Cn1c(SCC(=O)c2ccccc2)nc2cccnc21	88.5	82.8	90.8	nt	78.6	i	nt	nt
Cc1ccc(-n2nnnc2C(=Cc2ccc(N(C)C)cc2)c2nnnn2-c2ccc(C)cc2)cc1	93.3	94.8	95.3	94.6	92.0	+	i	1.2
COc1ccc(CNC2CCCc3ccccc32)c(OC)c1 (stereo unspecified)	106.7	103.8	103.6	100.5	107.0	i	nt	nt
CC(=O)Nc1cccc(NC(=O)c2cccc3cccnc23)c1	102.4	102.7	103.8	101.6	100.7	i	nt	nt
CN(C)c1ccc(C=C2SC(=S)NC2=O)cc1	nt	nt	nt	nt	nt	+	i	0.5
NC(=O)Cn1cc(C(=O)C(=O)N2CCOCC2)c2ccccc21	96.8	94.5	104.5	70.2	95.2	i	nt	nt
Cc1cc(C(=O)NCc2ccco2)on1	105.8	107.0	102.1	102.9	108.8	i	nt	nt
O=C1CCC(C(=O)N(CCO)Cc2ccccc2)CN1CCCN1CCOCC1 (stereo unspecified)	88.4	99.4	98.3	93.0	95.0	i	nt	nt
Cn1nnnc1Sc1ccc([N+](=O)[O-])cc1Cl	97.3	98.3	93.4	96.0	89.2	i	i	0.5
CC(C)NC(=O)c1sc2nc(-c3cccs3)cc(-c3cccs3)c2c1N	99.8	99.1	92.4	111.4	95.6	nt	nt	nt
CC(=O)N=c1c(C#N)cc2c(=O)n3ccccc3nc2n1Cc1ccccc1	156.3	?	51.5	75.3	?	i	nt	nt
C(=N\N(c1ccccc1)c1ccccc1)/c1ccc(N2CCOCC2)s1	86.5	92.1	96.5	75.5	89.4	+	i	0.0

Screens (PubChem)
